The test system of this experiment is V-C8 (BRCA2-deficient hamster cells). Put plainly: normalised cell viability (fraction of plate median); higher = more viable cells (less toxic). The settings on record: 5 µM. In a few lines:
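Cell viability was measured with a resazurin assay, normalised to the plate median (modified robust per cent of sample) and averaged over triplicate wells. Hamster V-C8 cells lacking BRCA2 and V-C8 cells with BRCA2 restored were seeded in 96-well plates. After 24 h, library drugs from 10 mM DMSO stocks were added at a final 5 μM in 100 μl medium and left for 3 days (screen 1) or 6 days (screen 2), with solvent-only wells alongside.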

Where a name gives a salt, the structure may show the parent alone. ± gives the standard deviation of the averaged measurements. In all, about 1,300 compounds were measured (“normalised cell viability”: median about 1, lowest 2% from about 0.14 on). The sample as a whole holds a higher share of the lowest values than the screen did.

Regarding `Cc1cc2cc3c(C)cc(=O)oc3c(C)c2o1` [Trioxsalen], the normalised cell viability is, setting by setting: (treatment time: 3 days) 1.04 ± 0.047; (treatment time: 6 days) 1.07 ± 0.027.
Take `COCC1=C(C(=O)OC(C)OC(=O)OC(C)C)N2C(=O)[C@@H](NC(=O)/C(=N\OC)c3csc(N)n3)[C@H]2SC1` (some centres not stated) [Cefpodoxime proxetil]: the normalised cell viability amounted to 1.18 ± 0.025 (treatment time: 3 days) and 1.06 ± 0.086 (treatment time: 6 days).
The corresponding values for `O=C1CN2Cc3c(ccc(Cl)c3Cl)N=C2N1` [Anagrelide] are 1.01 ± 0.077 and 1.03 ± 0.054.
On to `CC=CC(=O)N(CC)c1ccccc1C` [Crotamiton], for which the normalised cell viability came to 0.866 ± 0.12 (treatment time: 3 days) and 0.929 ± 0.025 (treatment time: 6 days).
As to `CC(=O)N1CCN(c2ccc(OCC3COC(Cn4ccnc4)(c4ccc(Cl)cc4Cl)O3)cc2)CC1` (configuration not stated) [Ketoconazole], the normalised cell viability (treatment time: 3 days) was 0.8 ± 0.022 and the normalised cell viability (treatment time: 6 days) is 0.898 ± 0.028.
Consider `N#CC(c1ccc(Cl)cc1)c1c(Cl)cc(-n2ncc(=O)[nH]c2=O)cc1Cl` (configuration not stated) [Diclazuril], for which the normalised cell viability (treatment time: 3 days) is 0.905 ± 0.068 and the normalised cell viability (treatment time: 6 days) stood at 0.875 ± 0.068.
In the case of `Cc1cc(NC(=O)C2=C(O)c3ccccc3S(=O)(=O)N2C)no1` [Isoxicam], the normalised cell viability runs as follows: (treatment time: 3 days) 1.04 ± 0.06; (treatment time: 6 days) 1.06 ± 0.042.
The corresponding values for `CC(C)OC(=O)CCC/C=C\C[C@@H]1[C@@H](CC[C@@H](O)CCc2ccccc2)[C@H](O)C[C@@H]1O` [Latanoprost] are 1.13 ± 0.11 and 1.05 ± 0.041.
As to `CC(C(=O)O)c1ccc(N2Cc3ccccc3C2=O)cc1` (configuration not stated) [Indoprofen], the normalised cell viability reads like this: (treatment time: 3 days) 1.012 ± 0.0016; (treatment time: 6 days) 1.08 ± 0.013.
The corresponding values for `Nc1c2c(nc3ccccc13)CCCC2` [Tacrine hydrochloride] are 0.984 ± 0.031 and 1.1 ± 0.049.
With `CC1(C)S[C@@H]2[C@H](NC(=O)[C@H](NC(=O)N3CCNC3=O)c3ccccc3)C(=O)N2[C@H]1C(=O)O` [Azlocillin sodium salt], the normalised cell viability by setting is: (treatment time: 3 days) 1.01 ± 0.015; (treatment time: 6 days) 0.988 ± 0.092.
For `C=CC(N)CCC(=O)O` (configuration not stated) [Vigabatrin], the normalised cell viability is, setting by setting: (treatment time: 3 days) 1.04 ± 0.061; (treatment time: 6 days) 1.03 ± 0.042.
As for `Cc1c(C)c2c(c(C)c1O)CCC(C)(COc1ccc(CC3SC(=O)NC3=O)cc1)O2` (configuration not stated) [Troglitazone], the normalised cell viability was 0.68 ± 0.04 (treatment time: 3 days) and 0.588 ± 0.04 (treatment time: 6 days).
Take `COc1ccccc1OCC(O)CN1CCN(CC(=O)Nc2c(C)cccc2C)CC1` (configuration not stated) [Ranolazine]: the normalised cell viability is, setting by setting: (treatment time: 3 days) 1.04 ± 0.054; (treatment time: 6 days) 0.967 ± 0.086.
In the case of `N#Cc1ccc(C2CCCc3cncn32)cc1` (configuration not stated) [Fadrozole hydrochloride], the normalised cell viability runs as follows: (treatment time: 3 days) 1.01 ± 0.087; (treatment time: 6 days) 0.97 ± 0.079.
Regarding `CCCNC(C)C(=O)Nc1c(C)csc1C(=O)OC` (configuration not stated) [Articaine hydrochloride], the normalised cell viability (treatment time: 3 days) came to 1.03 ± 0.024 and the normalised cell viability (treatment time: 6 days) amounted to 1.06 ± 0.084.
The corresponding values for `CC1(C)S[C@@H]2[C@H](NC(=O)[C@H](N)c3ccccc3)C(=O)N2[C@H]1C(=O)OC1OC(=O)c2ccccc21` (some centres not stated) [Talampicillin hydrochloride] are 1.09 ± 0.082 and 1.02 ± 0.085.
Turning to `Clc1ccc(C(Cn2ccnc2)OCc2ccsc2Cl)c(Cl)c1` (configuration not stated) [Tioconazole], the normalised cell viability runs as follows: (treatment time: 3 days) 0.97 ± 0.046; (treatment time: 6 days) 0.966 ± 0.059.
Regarding `CC(C)c1ccc2oc3nc(N)c(C(=O)O)cc3c(=O)c2c1` [Amlexanox], the normalised cell viability (treatment time: 3 days) was 0.933 ± 0.034 and the normalised cell viability (treatment time: 6 days) amounted to 1.03 ± 0.089.
`C=C1C(=O)O[C@H]2[C@H]1CC/C(C)=C/CC[C@@]1(C)O[C@@H]21` [Parthenolide]: the normalised cell viability reads like this: (treatment time: 3 days) 0.199 ± 0.017; (treatment time: 6 days) 0.416 ± 0.11.
For the molecule `N=C(N)NC(=N)NCCc1ccccc1` [Phenformin hydrochloride], the normalised cell viability (treatment time: 3 days) came to 0.955 ± 0.035 and the normalised cell viability (treatment time: 6 days) amounted to 0.96 ± 0.052.
The corresponding values for `NCc1ccccc1CC(=O)N[C@@H]1C(=O)N2C(C(=O)O)=C(CSc3nnnn3CC(=O)O)CS[C@H]12` [Ceforanide] are 1.02 ± 0.073 and 1.21 ± 0.22.
Turning to `O=C1NCN(c2ccccc2)C12CCN(CCCC(c1ccc(F)cc1)c1ccc(F)cc1)CC2` [Fluspirilen], the normalised cell viability by setting is: (treatment time: 3 days) 0.472 ± 0.045; (treatment time: 6 days) 0.235 ± 0.12.
As to `Clc1cnccn1` [2-Chloropyrazine], the normalised cell viability reads like this: (treatment time: 3 days) 1.03 ± 0.019; (treatment time: 6 days) 1.02 ± 0.016.
The corresponding values for `OC(CCCN1CCCCC1)(c1ccccc1)c1ccccc1` [Diphenidol hydrochloride] are 1.06 ± 0.037 and 1.05 ± 0.031.
Regarding `CCN(CC)CCN[C@@H](C(=O)OCCC(C)C)c1ccccc1` [Camylofine chlorhydrate], the normalised cell viability is, setting by setting: (treatment time: 3 days) 1.07 ± 0.065; (treatment time: 6 days) 0.978 ± 0.027.
With `CN1C(C)(C)CCCC1(C)C` [Pempidine tartrate], the normalised cell viability reads like this: (treatment time: 3 days) 0.993 ± 0.026; (treatment time: 6 days) 1.048 ± 0.004.
The corresponding values for `COC(=O)N/N=C/c1c[n+]([O-])c2ccccc2[n+]1[O-]` [Carbadox] are 0.69 ± 0.18 and 0.549 ± 0.029.
The corresponding values for `N[C@@H](C(=O)N[C@@H]1C(=O)N2C(C(=O)O)=C(Cl)CC[C@H]12)c1ccccc1` [Loracarbef] are 1.05 ± 0.1 and 1.06 ± 0.033.
For `COC1=C(OC)C(=O)C(CCCCCCCCCCO)=C(C)C1=O` [Idebenone], the normalised cell viability was found to be 0.648 ± 0.036 (treatment time: 3 days) and 0.713 ± 0.04 (treatment time: 6 days).
As to `CC(C)(C)NC[C@H](O)c1ccc(O)c(CO)c1` [Levalbuterol hydrochloride], the normalised cell viability runs as follows: (treatment time: 3 days) 1.03 ± 0.049; (treatment time: 6 days) 0.99 ± 0.13.
As to `CN1CCCC(CC2c3ccccc3Sc3ccccc32)C1` (configuration not stated) [Metixene hydrochloride], the normalised cell viability is 0.57 ± 0.02 (treatment time: 3 days) and 0.69 ± 0.052 (treatment time: 6 days).
The corresponding values for `CN1CCN(c2c(F)cc3c(=O)c(C(=O)O)cn(CCF)c3c2F)CC1` [Fleroxacin] are 0.982 ± 0.046 and 0.977 ± 0.051.
Take `C[C@@]1(O)CCOC(=O)C1` [Mevalonic-D, L acid lactone]: the normalised cell viability reads like this: (treatment time: 3 days) 1.12 ± 0.05; (treatment time: 6 days) 1.05 ± 0.18.
Molecule `O=C(CCCCCCC(=O)Nc1ccccc1)NO` [Vorinostat] returned a normalised cell viability (treatment time: 3 days) of 0.14 ± 0.012 and a normalised cell viability (treatment time: 6 days) of 0.168 ± 0.012.
`CC(C)NC(=N)NC(=N)Nc1ccc(Cl)cc1` [Proguanil hydrochloride]: the normalised cell viability stood at 0.196 ± 0.012 (treatment time: 3 days) and 0.189 ± 0.014 (treatment time: 6 days).

These data come from the supplement of paper PMC6609913.
